# Data published in PubChem BioAssay (NCATS).
# Inconclusive results are not listed. Values without a mark were called inactive. Calls come from the whole dose curve; as a rule, active = well fitted inhibition curve with a large enough effect; inconclusive = small, poorly fitted or top-dose-only effect; inactive = flat fitted curve, though single readings scatter.
# Molecular target: Calcium and integrin-binding protein 1 (Homo sapiens) (UniProt Q99828)
# Assay: Primary qHTS for Identification of Calcium Integrin Binding Protein 1 (CIB1) Competitor (AID 1508620); note: top concentration of the series differs between compounds
# Settings: CIB1-GST / FITC-alphaIIb peptide fluorescence polarization; series mostly up to 114 µM; activity change, negative = inhibition: at the top concentration
# In short: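 Fluorescence polarization competition: GST-tagged CIB1 (1 uM final) preincubated with compound 15 min at room temperature, then FITC-labelled alphaIIb peptide (100 nM final) added. After 15 min at room temperature, polarization read at Ex 480/Em 540.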
# % is set by controls: 0 for no effect and ±100 for the full control effect.
# Calcium and integrin-binding protein 1 (Homo sapiens), sequence (Q99828 whole entry, looked up): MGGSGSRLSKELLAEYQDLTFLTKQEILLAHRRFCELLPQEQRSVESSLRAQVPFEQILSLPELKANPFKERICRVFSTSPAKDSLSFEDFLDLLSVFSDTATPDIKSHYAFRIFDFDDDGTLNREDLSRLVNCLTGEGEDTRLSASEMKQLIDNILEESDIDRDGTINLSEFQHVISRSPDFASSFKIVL
row,SMILES,"activity change, negative = inhibition [%]"
1,COc1ccc(NC(=O)Nc2ccc(-c3nc4ccccc4[nH]3)cc2)cc1OC,-17.5
2,Cn1c2cc(B(O)O)sc2c2cnn(Cc3c(F)cccc3Cl)c(=O)c21,3.07
3,CCOC(=O)c1c(CNCc2ccccc2F)c2sc(C)cc2n1C,1.92
4,Cc1ccc(NC(=O)CN2C(=O)N/C(=C\c3cccn3-c3ccc([S+](N)(=O)[O-])cc3)C2=O)cc1,-5.38
5,N#Cc1nc(NCC(F)F)nc(Nc2cc(F)cc(F)c2)n1,-1.65
6,CC(C)c1ccccc1-c1nc(NCc2ccc(-c3cccnc3)cc2)c2cccn2n1,-4.05
7,COc1ccc(C2=Nn3c(nnc3-c3ccc(OC)cc3OC)SC2)cc1,-1.79
8,O=C1c2ccccc2C(=O)c2cc(S(=O)(=O)Nc3cccc4cccnc34)ccc21,-16.6
9,Cc1ccc2oc(NC3=NC4(CCCC4)C4=C(CCCC4=O)N3)nc2c1,-6.35
10,Oc1ccc(CNc2cccc(F)c2)c2cccnc12,13.5
11,COc1ccc(NC(=O)C(OC(=O)CNC(=O)c2ccccc2)c2ccccc2)cc1F (stereo not given),2.77
12,CC1=C(C(=O)Nc2ccccc2Cl)C(c2ccccc2Br)N=C(Nc2nc3ccccc3o2)N1 (stereo not given),-4.75
13,COc1cccc(CCN2C(=O)c3ccccc3NC2c2ccc(OC)c(COc3c(C)cc(NC(C)=O)cc3C)c2)c1 (stereo not given),-3.63
14,Cc1ccc(CNc2ncnc3ccc(-c4ccoc4C)cc23)o1,-6.85
15,C#CCOc1ccc(C(C)=O)cc1-c1nnc2n1N=C(c1ccc(OC)c(O[C@@H]3CCOC3)c1)CS2,-1.87
16,O=C(Cc1nnc(-c2ccncc2)s1)Nc1ccc(F)c(C(F)(F)F)c1,6.46
17,COc1ccc(-c2nnc3n2N=C(c2c(OC)cccc2OC)CS3)cc1,0.483
18,CNc1oc(-c2cccc3ncccc23)nc1C#N,-2.75
19,COc1cc(-c2nc(Nc3ccc(F)c(F)c3)c3ccccc3n2)ccn1,8.98
20,CCOC(=O)c1ccoc1-c1ccc2ncnc(NCc3ncc[nH]3)c2c1,-1.65

row,SMILES,"activity change, negative = inhibition [%]"
1,N#Cc1c(-c2cccc(Br)c2)no[n+]1[O-],4.21
2,FC(F)(F)c1ccccc1-c1nc(NCc2ccc(-c3ccccc3)cc2)c2ccccc2n1,2.55
3,Cc1ccc(-c2ccc(=O)n(CC(=O)NCCc3ccccc3)n2)cc1,0.999
4,CN(C)S(=O)(=O)c1ccc(-c2nc(NCc3ccc(-c4ccnc(C(F)(F)F)c4)cc3)c3ccccc3n2)cc1,12.4
5,Cc1nnc(-c2ccccc2[N+](=O)[O-])n1CCCn1ccnc1,1.14
6,Cc1cc(NC(=O)Nc2nnc(C3CCCCC3)s2)ccc1Cl,1.31
7,Cn1nnnc1Sc1ncnc2scc(-c3ccc(C#N)cc3)c12,-2.04
8,CC(=O)Nc1sc2c(c1-c1cccc3[nH]ncc13)CCNC2,-1.12
9,O=C(O)CCCCCNC(=O)CSc1nnc(-c2ccc([S+](=O)([O-])N3CCCC3)cc2)n1-c1ccccc1,-7.32
10,NC(=O)c1c(NC(=O)c2ccco2)sc2c1CCCC2,-9.04
11,Clc1ccccc1CSc1nc2ncc(Br)cc2[nH]1,0.461
12,CSc1ccc(-c2cncc(NC(=O)c3cccs3)c2)cc1,-6.29
13,COc1ccc(C2Nc3ccccc3C(=O)N2Cc2ccccc2)cc1COc1ccc(NC(=O)c2ccccc2)cc1 (stereo not given),12
14,N#Cc1nc(Nc2cc(F)cc(Cl)c2)nc(NC2CCCC2)n1,5.14
15,O=c1c2ccccc2nc2sc(Nc3cccc4ccccc34)nn12,3.85
16,Fc1cccc(CNc2ncnc3ccc(-c4ccoc4)cc23)c1,-3.06
17,Fc1cc(Nc2nc(-c3ccncc3)nc3ccccc23)ccc1OCC(F)(F)F,2.76
18,COc1cccc(C2=Nn3c(nnc3-c3cccc(OC)c3OC)SC2)c1,-0.241
19,O=S1(=O)N=C(N2CCOCC2)c2ccccc21,0.0775
20,Fc1cc(-c2nc(Nc3ccc(F)c(F)c3)c3ccccc3n2)ccn1,5.17
